Measured potencies and affinities stand elsewhere.
Molecular target: Beta-adrenergic receptor kinase 1 (Homo sapiens) (UniProt P25098)
Test: aptamer displacement from bead-bound GRK2 – biochemical, cherry pick 1, bead flow cytometry, dose response (AID 504500)
Conditions: bead-bound biotinylated GRK2, FAM-aptamer displacement; series mostly up to 33 µM; inhibition of aptamer binding: at the top concentration;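 active means compounds whose curve fit is tight, with span above 25% and half-effect concentration below 10 µM; inactive means the rest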

Sequence of Beta-adrenergic receptor kinase 1 (Homo sapiens) (P25098 whole entry, looked up): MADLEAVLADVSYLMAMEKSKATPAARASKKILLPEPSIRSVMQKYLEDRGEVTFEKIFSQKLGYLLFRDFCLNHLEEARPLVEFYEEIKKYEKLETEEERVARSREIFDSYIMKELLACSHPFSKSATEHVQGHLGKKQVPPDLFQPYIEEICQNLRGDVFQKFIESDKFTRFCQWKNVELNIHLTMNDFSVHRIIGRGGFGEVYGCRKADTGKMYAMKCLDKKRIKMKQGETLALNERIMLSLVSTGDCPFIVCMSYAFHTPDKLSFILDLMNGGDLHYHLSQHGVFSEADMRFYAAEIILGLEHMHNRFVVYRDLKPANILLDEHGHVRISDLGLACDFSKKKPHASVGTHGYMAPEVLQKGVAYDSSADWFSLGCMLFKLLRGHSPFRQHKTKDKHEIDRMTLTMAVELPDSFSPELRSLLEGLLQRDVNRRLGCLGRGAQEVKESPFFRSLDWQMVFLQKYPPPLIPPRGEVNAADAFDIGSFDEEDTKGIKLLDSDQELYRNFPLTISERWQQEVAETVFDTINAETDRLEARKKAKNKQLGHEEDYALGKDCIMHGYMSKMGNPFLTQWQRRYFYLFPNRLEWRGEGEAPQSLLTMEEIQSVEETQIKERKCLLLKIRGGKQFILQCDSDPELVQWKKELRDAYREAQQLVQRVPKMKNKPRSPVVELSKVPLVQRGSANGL

Inhibition of aptamer binding, inactive:
CCN1/C(=C\c2ccc3ccccc3[n+]2CC)Sc2cc(C)ccc21 63.6%
COc1ccc(NC(=O)CCS(=O)(=O)c2ccc(Br)s2)cc1 63.9%
O=C(/C=C/c1ccco1)OCC(=O)N1CCCCC1 3.17%
Cc1ccc(CCNC(=O)CCS(=O)(=O)c2ccc(Br)cc2)cc1 66%
Cc1cccc(N2CCN(C(=O)CCS(=O)(=O)c3ccc(Br)cc3)CC2C)c1 (stereo not drawn) 95.7%
COc1ccc(S(=O)(=O)NCC(c2ccc(F)cc2)N2CCN(C)CC2)cc1 (stereo not drawn) -4.14%
CCN1/C(=C/c2ccc3ccc(C)cc3[n+]2CC)Sc2ccccc21 -3.68%
CCc1ccccc1NC(=O)CCS(=O)(=O)c1ccc(Br)cc1 55.8%
Cc1ccc(C(=O)Nc2cccc(C(=O)NCc3ccco3)c2)cc1 2.31%
O=C(CCS(=O)(=O)c1ccc(Br)cc1)NCCc1ccc(Cl)cc1 87.3%
COc1ccccc1-[n+]1c(C)cc(/C=C2\Sc3ccccc3N2C)cc1C -8.14%
O=P(c1ccccc1)(c1ccccc1)c1cc(S(=O)(=O)O)ccc1O -2.57%
O=C(CCS(=O)(=O)c1ccc(Br)cc1)NCCc1ccccc1 76.5%
CCOc1ccccc1NC(=O)CCS(=O)(=O)c1ccc(Br)cc1 1.18%
Cc1ccc(OCC(=O)c2c(N)n(C)c(=O)n(C)c2=O)c([N+](=O)[O-])n1 85%
C=C(C)C(=O)Nc1cccc(C2=NOC3(C2)C[C@H](C(N)=O)N(C(=O)CC#N)C3)c1 (stereo partly drawn) -8.72%
CCN1/C(=C/c2ccc3cccc(C)c3[n+]2CC)Sc2ccccc21 44.9%
Cc1oc(-c2ccc(Cl)cc2)nc1CN1CCCC(C(=O)NCc2cccnc2)C1 (stereo not drawn) -6.31%
